# Assay results as given in the supplement of paper PMC4466140.
# Assays:
# Experiment in all cases: SPOT peptide array binding signal intensity (averaged, normalized) (arbitrary units (background-subtracted, floor 0; scale differs between SH3 domains)); higher = stronger binding of the SH3 domain to the peptide
# AgAbp1 = target: AgAbp1
# How it was run: (§1)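 The binding signal is the normalized, background-subtracted spot intensity averaged over replicates; its arbitrary units differ between domains. It was obtained by incubating 10 μg/ml GST-fused SH3 domains from four yeast species overnight at 4°C in TBS-based blocking buffer on cellulose membranes with synthetic 15-mer peptides, cysteines replaced by serines, then detecting with anti-GST antibody, HRP anti-mouse secondary and luminol.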
# AgBbc1 = target: AgBbc1
# How it was run: as §1
# AgBem1-D1 = target: AgBem1-D1
# How it was run: as §1
# AgBzz1-D1 = target: AgBzz1-D1
# How it was run: as §1
# AgBzz1-D2 = target: AgBzz1-D2
# How it was run: as §1
# AgCyk3 = target: AgCyk3
# How it was run: as §1
# AgFus1 = target: AgFus1
# How it was run: as §1
# AgHof1 = target: AgHof1
# How it was run: as §1
# AgHse1 = target: AgHse1
# How it was run: as §1
# AgLsb1 = target: AgLsb1
# How it was run: as §1
# AgLsb4 = target: AgLsb4
# How it was run: as §1
# AgMyo5 = target: AgMyo5
# How it was run: as §1
# AgNbp2 = target: AgNbp2
# How it was run: as §1
# AgRvs167 = target: AgRvs167
# How it was run: as §1
# AgSho1 = target: AgSho1
# How it was run: as §1
# AgSla1-D1-D2 = target: AgSla1-D1-D2
# How it was run: as §1
# AgSla1-D3 = target: AgSla1-D3
# How it was run: as §1
# CaAbp1-D1 = target: CaAbp1-D1
# How it was run: as §1
# CaAbp1-D2 = target: CaAbp1-D2
# How it was run: as §1
# CaBbc1 = target: CaBbc1
# How it was run: as §1
# CaBem1-D1 = target: CaBem1-D1
# How it was run: as §1
# CaBzz1-D1 = target: CaBzz1-D1
# How it was run: as §1
# CaBzz1-D2 = target: CaBzz1-D2
# How it was run: as §1
# CaCyk3 = target: CaCyk3
# How it was run: as §1
# CaFus1 = target: CaFus1
# How it was run: as §1
# CaHof1 = target: CaHof1
# How it was run: as §1
# CaHse1 = target: CaHse1
# How it was run: as §1
# CaLsb1 = target: CaLsb1
# How it was run: as §1
# CaLsb4 = target: CaLsb4
# How it was run: as §1
# CaMyo5 = target: CaMyo5
# How it was run: as §1
# CaNbp2 = target: CaNbp2
# How it was run: as §1
# CaRvs167 = target: CaRvs167
# How it was run: as §1
# CaRvs167-3 = target: CaRvs167-3
# How it was run: as §1
# CaSho1 = target: CaSho1
# How it was run: as §1
# CaSla1-D1-D2 = target: CaSla1-D1-D2
# How it was run: as §1
# CaSla1-D3 = target: CaSla1-D3
# How it was run: as §1
# ScAbp1 = target: ScAbp1
# How it was run: as §1
# ScBbc1 = target: ScBbc1
# How it was run: as §1
# ScBem1-D1 = target: ScBem1-D1
# How it was run: as §1
# ScBzz1-D1 = target: ScBzz1-D1
# How it was run: as §1
# ScBzz1-D2 = target: ScBzz1-D2
# How it was run: as §1
# ScCyk3 = target: ScCyk3
# How it was run: as §1
# ScFus1 = target: ScFus1
# How it was run: as §1
# ScHof1 = target: ScHof1
# How it was run: as §1
# ScHse1 = target: ScHse1
# How it was run: as §1
# ScLsb1 = target: ScLsb1
# How it was run: as §1
# ScLsb2 = target: ScLsb2
# How it was run: as §1
# ScLsb3 = target: ScLsb3
# How it was run: as §1
# ScLsb4 = target: ScLsb4
# How it was run: as §1
# ScMyo3 = target: ScMyo3
# How it was run: as §1
# ScMyo5 = target: ScMyo5
# How it was run: as §1
# ScNbp2 = target: ScNbp2
# How it was run: as §1
# ScPex13 = target: ScPex13
# How it was run: as §1
# ScRvs167 = target: ScRvs167
# How it was run: as §1
# ScSho1 = target: ScSho1
# How it was run: as §1
# ScSla1-D1-D2 = target: ScSla1-D1-D2
# How it was run: as §1
# ScSla1-D3 = target: ScSla1-D3
# How it was run: as §1
# SpAbp1-D1 = target: SpAbp1-D1
# How it was run: as §1
# SpBbc1 = target: SpBbc1
# How it was run: as §1
# SpBzz1-D1 = target: SpBzz1-D1
# How it was run: as §1
# SpBzz1-D2 = target: SpBzz1-D2
# How it was run: as §1
# SpCyk3 = target: SpCyk3
# How it was run: as §1
# SpHof1 = target: SpHof1
# How it was run: as §1
# SpHof1-2 = target: SpHof1-2
# How it was run: as §1
# SpHof1-3 = target: SpHof1-3
# How it was run: as §1
# SpHse1 = target: SpHse1
# How it was run: as §1
# SpLsb1 = target: SpLsb1
# How it was run: as §1
# SpLsb4 = target: SpLsb4
# How it was run: as §1
# SpMyo1 = target: SpMyo1
# How it was run: as §1
# SpNbp2 = target: SpNbp2
# How it was run: as §1
# SpPex13 = target: SpPex13
# How it was run: as §1
# SpRvs167 = target: SpRvs167
# How it was run: as §1
# SpSla1-D1-D2 = target: SpSla1-D1-D2
# How it was run: as §1
# SpSla1-D3 = target: SpSla1-D3
# How it was run: as §1
binder,measurement,setting,value
RAPPPVPKKPSSRIA,SPOT peptide array binding signal intensity,AgAbp1,8420
same,SPOT peptide array binding signal intensity,AgBbc1,1600
same,SPOT peptide array binding signal intensity,AgBem1-D1,51.5
same,SPOT peptide array binding signal intensity,AgBzz1-D1,3320
same,SPOT peptide array binding signal intensity,AgBzz1-D2,373
same,SPOT peptide array binding signal intensity,AgCyk3,≤ 0
same,SPOT peptide array binding signal intensity,AgFus1,≤ 0
same,SPOT peptide array binding signal intensity,AgHof1,415
same,SPOT peptide array binding signal intensity,AgHse1,102
same,SPOT peptide array binding signal intensity,AgLsb1,676
same,SPOT peptide array binding signal intensity,AgLsb4,48
same,SPOT peptide array binding signal intensity,AgMyo5,36.8
same,SPOT peptide array binding signal intensity,AgNbp2,3960
same,SPOT peptide array binding signal intensity,AgRvs167,230
same,SPOT peptide array binding signal intensity,AgSho1,296
same,SPOT peptide array binding signal intensity,AgSla1-D1-D2,≤ 0
same,SPOT peptide array binding signal intensity,AgSla1-D3,380
same,SPOT peptide array binding signal intensity,CaAbp1-D1,2320
same,SPOT peptide array binding signal intensity,CaAbp1-D2,4330
same,SPOT peptide array binding signal intensity,CaBbc1,1870
same,SPOT peptide array binding signal intensity,CaBem1-D1,12.5
same,SPOT peptide array binding signal intensity,CaBzz1-D1,5970
same,SPOT peptide array binding signal intensity,CaBzz1-D2,2940
same,SPOT peptide array binding signal intensity,CaCyk3,61.5
same,SPOT peptide array binding signal intensity,CaFus1,28.5
same,SPOT peptide array binding signal intensity,CaHof1,≤ 0
same,SPOT peptide array binding signal intensity,CaHse1,1200
same,SPOT peptide array binding signal intensity,CaLsb1,0.5
same,SPOT peptide array binding signal intensity,CaLsb4,2220
same,SPOT peptide array binding signal intensity,CaMyo5,2.5
same,SPOT peptide array binding signal intensity,CaNbp2,1040
same,SPOT peptide array binding signal intensity,CaRvs167,170
same,SPOT peptide array binding signal intensity,CaRvs167-3,1
same,SPOT peptide array binding signal intensity,CaSho1,94
same,SPOT peptide array binding signal intensity,CaSla1-D1-D2,3890
same,SPOT peptide array binding signal intensity,CaSla1-D3,250
same,SPOT peptide array binding signal intensity,ScAbp1,2860
same,SPOT peptide array binding signal intensity,ScBbc1,270
same,SPOT peptide array binding signal intensity,ScBem1-D1,9
same,SPOT peptide array binding signal intensity,ScBzz1-D1,565
same,SPOT peptide array binding signal intensity,ScBzz1-D2,33
same,SPOT peptide array binding signal intensity,ScCyk3,7
same,SPOT peptide array binding signal intensity,ScFus1,1
same,SPOT peptide array binding signal intensity,ScHof1,1.5
same,SPOT peptide array binding signal intensity,ScHse1,≤ 0
same,SPOT peptide array binding signal intensity,ScLsb1,452
same,SPOT peptide array binding signal intensity,ScLsb2,1030
same,SPOT peptide array binding signal intensity,ScLsb3,4390
same,SPOT peptide array binding signal intensity,ScLsb4,52.5
same,SPOT peptide array binding signal intensity,ScMyo3,80.5
same,SPOT peptide array binding signal intensity,ScMyo5,50.2
same,SPOT peptide array binding signal intensity,ScNbp2,5230
same,SPOT peptide array binding signal intensity,ScPex13,869
same,SPOT peptide array binding signal intensity,ScRvs167,1400
same,SPOT peptide array binding signal intensity,ScSho1,2740
same,SPOT peptide array binding signal intensity,ScSla1-D1-D2,2100
same,SPOT peptide array binding signal intensity,ScSla1-D3,331
same,SPOT peptide array binding signal intensity,SpAbp1-D1,2240
same,SPOT peptide array binding signal intensity,SpBbc1,26
same,SPOT peptide array binding signal intensity,SpBzz1-D1,2030
same,SPOT peptide array binding signal intensity,SpBzz1-D2,198
same,SPOT peptide array binding signal intensity,SpCyk3,5
same,SPOT peptide array binding signal intensity,SpHof1,186
same,SPOT peptide array binding signal intensity,SpHof1-2,20.2
same,SPOT peptide array binding signal intensity,SpHof1-3,372
same,SPOT peptide array binding signal intensity,SpHse1,126
same,SPOT peptide array binding signal intensity,SpLsb1,1720
same,SPOT peptide array binding signal intensity,SpLsb4,1110
same,SPOT peptide array binding signal intensity,SpMyo1,151
same,SPOT peptide array binding signal intensity,SpNbp2,48.5
same,SPOT peptide array binding signal intensity,SpPex13,≤ 0
same,SPOT peptide array binding signal intensity,SpRvs167,1860
same,SPOT peptide array binding signal intensity,SpSla1-D1-D2,576
same,SPOT peptide array binding signal intensity,SpSla1-D3,≤ 0
